Laboratory results published in article PMC10163288.
Not all results are given here. The true hit rate is not given.

B1: il2ra_site1_2b5i_normal_mot_HHH_b1_02271_000000068_0001_1_16_H_._HHH_b1_08003_0001_0000900024_0000001_0_af2pred_dldesign_0_af2pred (protein)
chain: SSSSSDKKAEVERLIEEAERLYKAGKRREALEKLNEAKKLADAADDEELEDKIEELAKKISSSSS
B2: il2ra_site1_3nfp_sap_13_mot_0eddeacbb14b769e73e254714f31e2f9_0001_af2_000000052_0001_37_51_H_._3685a7fc0315cffcf770f862f50b42b9_0001_1_0001_0000400028_0000001_0 … (protein)
chain: SDLEEEVRELIELIKEFAEERNSPVAKLYAELLEEAARRAEERNDERSLRYVLRSARLALRSGSS
B3: il2ra_site1_1z92_sap_18_mot_HHH_b1_00368_000000203_0001_23_39_H_._d7cfadeb27be910639eb6e95e3396c32_0001_af2_0001_0000300014_0000001_0_0001 (protein)
chain: SSSSDEELEERVKQFAEELVKELGLDEHAREALEKDAEAAVRLGFSERSIKLALERAARRASSSS
B4: il2ra_site1_3nfp_sap_17_mot_HHH_b1_07644_af2_000000110_0001_40_57_H_._HEEHE_2706_0001_0000400054_0000001_0_0001_af2pred_0001_af2pred_1_swapped (protein)
chain: SSSSDALEFVEELAEKAFENNDKFQLRALYKLLREALEKTGNPEAEEVLEKVEELLRELQSSSSS
B5: il2ra_site2_2erj_sap_25_mot_ca9fcc9ace360711d783d1260e4fbff1_0001_1_af2_000000007_0001_15_32_H_._7f39e2d7389de0c2f60e905c27398b6a_0001_1_af2_0001_0000400011_000 … (protein)
chain: SSSSSYEERVEELLEEAEEAYREGDLHAVYRLAVEALHVASELGDQELIRLVAEFVEKISDSSSS
B6: il2ra_site1_2b5i_sap_16_mot_HHH_b1_01419_af2_000000080_0001_42_53_H_._HHH_b1_05266_af2_0001_0000100001_0000001_1_0001_af2pred_dldesign_0_af2pred (protein)
chain: SSSSSNQDEVYRLYKEALRLYKEGKREEAKKVLEEALKLAEKNKDEVAVKELKELLKRLESSSSS
B7: il2ra_site1_1z92_normal_mot_9b3351f2f66fbcc824ad33b4da01f8ef_0001_af2_000000012_0001_16_32_H_._HHH_b1_08171_0001_0000100006_0000001_0 (protein)
chain: SSSSSEEVLKKDLRFAVEARNPSSFRRLAELARRDLKEAGDEEALREFEEFVEELEQELGSSSSS
B8: il2ra_site1_1z92_normal_mot_HHH_b1_00893_000000159_0001_19_35_H_._43152d1d296b358565056a4a32fd9b81_0001_1_af2_0001_0000300029_0000001_0_af2pred_0001_af2pred_1_s … (protein)
chain: DDEELEEKLKEAAENRDVEKLEELLRELLELLGDPAVKFLLEFFERLLKRDEEDAVKNVLRFVSF
B9: il2ra_site1_2b5i_normal_mot_HHH_b1_06428_000000224_0001_1_17_H_._HHH_b1_02461_0001_0000700038_0000001_0_af2pred_dldesign_0_af2pred (protein)
chain: SSSSSSLAEARRLLLETEELLKAGKLEELAKLKKRIDALKAASDDPKVKKIADLINEALESSSSS
B10: il2ra_site2_2erj_normal_mot_c2bf78bdce995293a161f7082e24b401_0001_af2_000000082_0001_17_32_H_._HHH_b1_07868_0001_0000100001_0000001_0 (protein)
chain: SSSSSDEEEIRREVEELLEKVEEVPDLEEAYRLANEALRLASRLQDEELLRLILEVVQRHSSSSS
B11: il2ra_site2_3nfp_normal_mot_HHH_b1_05627_af2_000000038_0001_43_56_H_._HHH_b1_07199_af2_0001_0000600017_0000001_0 (protein)
chain: SSSSDKAEEYLRIALELLEEAIKAGDEESAKSILEVARLAAELHNDEEVEERLEELEELLSSSSS
B12: il2ra_site1_3nfp_normal_mot_HHH_b1_04049_af2_000000244_0001_42_55_H_._d1fb33ed66649044859e967e86ea168f_0001_af2_0001_0000200005_0000001_0 (protein)
chain: TKEKAIEDIIRALKQLPDPEVRELAEEAEELLENGDPEEALKVLKEAAKLLGDPVLEKLIEQYLT
B13: il2ra_site2_3nfp_sap_7_mot_HHH_b2_00746_000000285_0001_20_36_H_._HHH_b2_00413_af2_0001_0000200017_0000001_0_0001 (protein)
chain: SSSSDEVEELLREIRELLEEGDTYEAAQLLVRVSEIAAKLGDPELVKIVLELYKILKEKASSSSS
B14: il2ra_site2_3nfp_normal_mot_HHH_b1_05785_af2_000000002_0001_41_57_H_._HHH_b1_03527_af2_0001_0000800015_0000001_0 (protein)
chain: SSSSDEAEEYVKAALALLEEALEQGDEELFEKLARLIELAIEDLGNPELEERLEELKERGSSSSS
B15: il2ra_site2_2erj_sap_23_mot_ca9fcc9ace360711d783d1260e4fbff1_0001_1_af2_000000007_0001_15_32_H_._HHH_b2_04203_af2_0001_0000300022_0000001_0_0001 (protein)
chain: SSSDREEARVHFLAFRAMRLNNNGNPEEAQKVLEEAKEIAEENNNEELREWLEAMERTIKHSSSS
B16: il2ra_site2_3nfp_sap_18_mot_HHH_b1_07556_000000077_0001_42_55_H_._HHH_b2_07201_0001_0000400029_0000001_0_0001 (protein)
chain: SSSSDEEEEVKRSLEYLKAVAKLHNDEELQEVIEEAERILEEDNDPEKAAEALSEIALKLASSSS
B17: il2ra_site1_2b5i_sap_7_mot_HHH_b1_05947_000000126_0001_42_56_H_._HHH_b1_05810_af2_0001_0000100008_0000001_1_0001_af2pred_0001_af2pred (protein)
chain: SSSSSEEEQRAFELYHEASRAFSNGDKERARELLEEAIELAEEAGDPKIKRELEQFLEMLSSSSS
B18: il2ra_site1_3nfp_sap_21_mot_HHH_b2_04910_af2_000000236_0001_1_18_H_._4946fae19574d7b03d9e348227509a78_0001_0001_0000300023_0000001_0_0001_af2pred_0001_af2pred (protein)
chain: SSSDEREVHKLLKEALEAALKGNPEEARELLEEAERLAKELNNPRAEHTVEKALKSFERARSSSS
B19: il2ra_site2_2erj_normal_mot_76e6e8f7232a9e65eeaab5ff8ecb4c96_0001_000000242_0001_17_31_H_._HHH_eva_0320_af2_0001_0000500007_0000001_1 (protein)
chain: SSTEEEEVRRVVEEAEELIKRGDLEEAEEVLSEAFTLVYELGDEELVILILELAHELVRLLAKSS
B20: il2ra_site2_2erj_normal_mot_af86707857d369f3e1d85dcabc5f9321_0001_000000201_0001_14_29_H_._HHH_b1_07617_0001_0001000035_0000001_1_af2pred_0001_af2pred (protein)
chain: SSSSDEEEQIERLLREARELLEEGDPERAREVVWEAAQLAAESDNEELLKEILELLREIHGSSSS
B21: il2ra_site1_2b5i_normal_mot_HHH_b1_00432_000000039_0001_1_18_H_._HHH_b1_02735_0001_0000300013_0000001_0_af2pred_dldesign_0_af2pred (protein)
chain: SSSSSSDEEIEAAEDLALQALKEKDKEKRKELLEEALRLAQKGKDAKLVAQIQELLERLKSSSSS
B22: il2ra_site2_3nfp_normal_mot_HHH_b2_04451_000000238_0001_21_37_H_._HHH_b2_00723_af2_0001_0000500044_0000001_0 (protein)
chain: SSSSDLEEEVERLIEEVERLLEEGDKHEAAQLLLEATKLVAELNNEELARILLELFELLQKSSSS
B23: il2ra_site1_3nfp_sap_8_mot_d8099cd8ef6a59b9c03de2010570d688_0001_af2_000000259_0001_37_51_H_._HHH_b2_05910_0001_0000100005_0000001_0_0001 (protein)
chain: SAEEFVKRAKELVPPELQELLERALELALKRQDPKLARLLIKAVAAIQQGDPEKAEEVLKELEER
B24: il2ra_site1_2b5i_normal_mot_HHH_b1_08745_af2_000000166_0001_39_57_H_._HHH_b1_05884_0001_0000600032_0000001_0_af2pred_dldesign_0_af2pred (protein)
chain: SSSSSPEIQKLREMFEEADRLFKAGKYEEAKELLEKALKLAKELGANLELRIIQSALEQLESSSS

biological target: il2ra, P01589; assay: yeast display titration
Sequence (P01589 whole entry): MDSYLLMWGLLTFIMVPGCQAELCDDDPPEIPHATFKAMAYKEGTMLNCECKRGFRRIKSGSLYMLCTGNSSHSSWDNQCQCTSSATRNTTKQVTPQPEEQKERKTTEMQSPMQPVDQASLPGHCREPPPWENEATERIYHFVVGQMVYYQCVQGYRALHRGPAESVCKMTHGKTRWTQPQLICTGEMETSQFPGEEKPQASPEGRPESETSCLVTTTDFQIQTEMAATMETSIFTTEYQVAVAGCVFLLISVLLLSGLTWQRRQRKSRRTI

Apparent Kd, inactive:
B1 no binding seen
B2 no binding seen
B3 no binding seen
B4 no binding seen
B5 no binding seen
B6 no binding seen
B7 > 1500 nM
B8 > 2780 nM
B9 no binding seen
B10 no binding seen
B11 no binding seen
B12 no binding seen
B13 no binding seen
B14 no binding seen
B15 no binding seen
B16 no binding seen
B17 no binding seen
B18 no binding seen
B19 no binding seen
B20 no binding seen
B21 no binding seen
B22 no binding seen
B23 no binding seen
B24 no binding seen
